# Results reported in PubChem BioAssay.
# Values joined by “and” are separate entries in the source; they are usually repeats but may differ in a detail not shown here. Equal entries are not always repeated. Records with an inconclusive call do not appear. Active and inactive are the calls of the source.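 The calls were made as follows, unless noted: active = compounds whose cell count with miR-34 switched on is under 0.7 times the count with it off; inactive = the rest.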
# Assays:
# [1] = hESC survival regulators, cell-based (AID 493140; call rule not given here;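 also: cells exposed to compounds for four days before counting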); conditions: human embryonic stem cell survival screen; stronger effect = higher value
# [2] = sensitizers of A549 cells to miR-34 induction, primary screen, imaging, A549 dox-inducible miR-34, nuclei and caspase counts (AID 1347080); conditions: A549 miR-34 inducible, Hoechst nuclei count, 48 h
# [3] = molecular target: ATP-dependent translocase ABCB1 (Homo sapiens) (UniProt P08183); experiment: MDR1 (ABCB1) efflux transporter inhibition, cell-based (AID 377; in the data active = fluorescence slope change above about 50%); conditions: MDR1-expressing cells, fluorescent substrate accumulation slope; stronger effect = higher value; concentration not given here
# Sequence of ATP-dependent translocase ABCB1 (Homo sapiens) (P08183 whole entry, looked up): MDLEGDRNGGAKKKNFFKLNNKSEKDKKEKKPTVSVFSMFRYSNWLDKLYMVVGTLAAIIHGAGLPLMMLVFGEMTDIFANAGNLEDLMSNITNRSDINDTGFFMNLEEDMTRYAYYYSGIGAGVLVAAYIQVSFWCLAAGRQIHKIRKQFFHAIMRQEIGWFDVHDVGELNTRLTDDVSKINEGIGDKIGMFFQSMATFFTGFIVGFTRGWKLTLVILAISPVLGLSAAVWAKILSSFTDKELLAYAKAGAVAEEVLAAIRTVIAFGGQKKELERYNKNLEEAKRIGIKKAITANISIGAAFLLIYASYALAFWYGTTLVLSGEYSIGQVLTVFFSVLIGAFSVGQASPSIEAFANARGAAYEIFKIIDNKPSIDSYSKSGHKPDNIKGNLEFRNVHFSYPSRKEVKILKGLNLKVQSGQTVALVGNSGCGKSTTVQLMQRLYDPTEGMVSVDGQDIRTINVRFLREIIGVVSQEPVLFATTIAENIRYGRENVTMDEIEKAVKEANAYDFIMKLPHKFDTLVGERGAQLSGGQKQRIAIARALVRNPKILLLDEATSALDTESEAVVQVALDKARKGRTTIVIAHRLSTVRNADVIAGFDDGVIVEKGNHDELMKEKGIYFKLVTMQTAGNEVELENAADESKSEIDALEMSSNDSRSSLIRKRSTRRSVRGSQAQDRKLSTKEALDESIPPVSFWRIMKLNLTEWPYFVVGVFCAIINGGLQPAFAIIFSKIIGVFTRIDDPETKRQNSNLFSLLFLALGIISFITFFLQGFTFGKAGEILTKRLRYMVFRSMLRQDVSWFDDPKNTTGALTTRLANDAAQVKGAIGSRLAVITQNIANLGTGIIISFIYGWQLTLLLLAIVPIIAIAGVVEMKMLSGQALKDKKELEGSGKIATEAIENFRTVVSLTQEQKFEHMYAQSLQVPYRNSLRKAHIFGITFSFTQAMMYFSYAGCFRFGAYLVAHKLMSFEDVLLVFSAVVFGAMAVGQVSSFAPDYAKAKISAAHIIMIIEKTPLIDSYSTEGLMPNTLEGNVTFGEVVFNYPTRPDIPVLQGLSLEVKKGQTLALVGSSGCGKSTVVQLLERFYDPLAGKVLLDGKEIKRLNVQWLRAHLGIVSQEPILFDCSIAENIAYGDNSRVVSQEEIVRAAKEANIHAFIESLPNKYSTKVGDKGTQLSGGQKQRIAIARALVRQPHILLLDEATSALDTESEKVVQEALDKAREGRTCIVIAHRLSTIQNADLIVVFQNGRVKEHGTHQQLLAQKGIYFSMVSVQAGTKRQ
# [4] = liver-stage malaria parasite growth inhibition, primary screen, cell-based, HepG2, luciferase luminescence, HepG2 viability (AID 624349; in the data active = parasite load remaining mostly below about 12%, no sharp cut-off; inactive = mostly above about 10%;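 also: 100% = mean of DMSO negative control wells on the same plate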); conditions: P. berghei liver stage in HepG2, luciferase luminescence, concentration not given here; parasite load remaining: stronger effect = lower value; viability: measured here: HepG2 viability without parasites
# [5] = stronger effect = lower value, cell number ratio, induced over uninduced
# [6] = measured here: relative caspase fold change +Dox/-Dox
# [7] = measured here: total cells with miR-34 induction, stronger effect = lower value
# [8] = measured here: total cells without miR-34 induction
SMILES,survival [1],"fold change [2, 5]","fold change [2, 6]","cell count [2, 7]","cell count [2, 8]",fluorescence slope change [3],parasite load remaining [4],viability [4]
CCCCC[C@H](O)/C=C/[C@@H]1[C@@H](CC(=O)CCCCC(=O)O)[C@@H](O)C[C@H]1O,129 (inactive),0.992 (inactive) and 0.934 (inactive),1.02 and 1.32,5930 and 6160,5980 and 6600,–,–,–
CCCCCCCCCCCCCCCCOCC(COP(=O)([O-])OCC[N+](C)(C)C)OC (stereo not given),64.4 (inactive),0.921 (inactive),1.04,5520,5990,–,–,–
CCCCC/C=C\C[C@@H](O)/C=C/C=C\C/C=C\CCCC(=O)O,89.3 (inactive),0.841 (inactive),1.54,4740,5630,–,–,–
O[C@@H]1[C@@H](O)C=C2CCN3Cc4cc5c(cc4[C@H]1C23)OCO5 (stereo not given in full),0.583 (inactive),0.89 (inactive),1.09,2250,2530,10.1% (inactive),-0.065% (active),101%
CCCCCCCCCCCCCCCCCCOC[C@H](COP(=O)([O-])OCC[N+](C)(C)C)OC(C)=O,83.4 (inactive),0.968 (inactive) and 1 (inactive),1.1 and 0.859,5740 and 5730,5930 and 5720,–,–,–
CCCCCCCCCCCCCCCC(=O)C1=C(O)C(CO)OC1=O (stereo not given),98.2 (inactive),0.877 (inactive),0.963,5220,5960,–,–,–
CCCCCC(=O)/C=C/[C@@H]1[C@@H](C/C=C\CCCC(=O)O)[C@@H](O)C[C@H]1O,66.1 (inactive),1.04 (inactive),1.11,6170,5940,–,–,–
CCCCCCCCCCCCCCCCOC[C@H](COP(=O)([O-])OCC[N+](C)(C)C)OC(=O)NC,80.6 (inactive),0.941 (inactive) and 0.889 (inactive),1.15 and 1.06,5360 and 4990,5690 and 5620,–,–,–
CCCCCCCCCCCCC(O)C(=O)O (stereo not given),71.7 (inactive),0.965 (inactive) and 0.989 (inactive),1.1 and 0.875,6110 and 6000,6330 and 6060,–,–,–
CCCCCCCCCCCCCCCC(=O)NCCc1ccc(O)c(O)c1,69.7 (inactive),0.93 (inactive),0.624,5560,5980,–,–,–
O=C(O)CCC/C=C\C[C@@H]1[C@@H](/C=C/[C@@H](O)COc2cccc(C(F)(F)F)c2)[C@H](O)C[C@@H]1O,118 (inactive),0.964 (inactive) and 1.06 (inactive),2.48 and 1.05,5470 and 6950,5680 and 6530,–,–,–
COc1ccc2c(OC)c3ccoc3nc2c1OC,3.67 (inactive),0.86 (inactive),1.16,8660,10100,16.3% (inactive),157% (inactive),95.8%
CCCCCCCCCCCCCCC[C@@H](O)[C@H](CO)NC(=O)CCCCCCC,84.9 (inactive),0.925 (inactive),1.41,5910,6390,–,–,–
COC(=O)[C@H]1[C@H]2C[C@@H]3c4[nH]c5cc(OC)ccc5c4CCN3C[C@H]2C[C@@H](OC(=O)/C=C/c2cc(OC)c(OC)c(OC)c2)[C@@H]1OC,9.58 (inactive),0.865 (inactive),1.32,7260,8390,61% (active),26.9% (inactive) and 41.8% (inactive),94.2% and 77.7%
O=C1C=CC(=O)c2c1ccc1c2ccc2ccccc21,5.83 (inactive),0.87 (inactive),1.13,7950,9140,25.9% (inactive),14.2% (inactive) and 61.1% (inactive),64.9% and 72.9%
CCCCC[C@H](O)/C=C/[C@@H]1[C@@H](C/C=C\CCCC(=O)O)[C@H]2CO[C@@H]1C2,104 (inactive),0.992 (inactive),1.22,5990,6040,–,–,–
CCCCC[C@H](O)/C=C/[C@@H]1[C@@H](C/C=C\CCCC(=O)O)[C@@H](O)C[C@@H]1O,97.2 (inactive),0.891 (inactive) and 0.917 (inactive),1.22 and 1.29,5840 and 5720,6560 and 6230,–,–,–
CCCCCCCC/C=C\CCCCCCCCOC[C@H](COP(=O)([O-])OCC[N+](C)(C)C)OC(C)=O,95.4 (inactive),0.905 (inactive),1.27,6070,6700,–,–,–
CO[C@@H]1[C@@H](OC(N)=O)[C@@H](O)C(Oc2ccc3c(O)c(NC(=O)c4ccc(O)c(CC=C(C)C)c4)c(=O)oc3c2C)OC1(C)C (stereo not given in full),–,0.855 (inactive),1.4,9430,11000,82.3% (active),78.5% (inactive),90.9%
c1ccc2c(c1)CCCc1cc(NCCN3CCOCC3)nnc1-2,2.75 (inactive),0.801 (inactive),2.12,7290,9100,77.5% (active),74.6% (inactive) and 80.6% (inactive),105% and 79%

SMILES,survival [1],"fold change [2, 5]","fold change [2, 6]","cell count [2, 7]","cell count [2, 8]",fluorescence slope change [3],parasite load remaining [4],viability [4]
CCCCC/C=C\C[C@@H](O)/C=C/C=C/C=C\[C@@H](O)CCCC(=O)O,102 (inactive),0.993 (inactive),1.34,6200,6240,–,–,–
COc1c(O[C@@H]2O[C@H](CO)[C@@H](O)[C@H](O)[C@H]2O)cc2c(c1OC)-c1ccc(SC)c(=O)cc1C(NC(C)=O)CC2 (stereo not given in full),8.17 (inactive),0.892 (inactive),1.15,8970,10100,56.6% (active),68.6% (inactive) and 75.2% (inactive),120% and 78%
CCCCCCCCCCCCCC(=O)N[C@H](C)[C@@H](O)c1ccccc1,87.5 (inactive),1.02 (inactive),1.49 and 1.71,5830 and 6030,5700 and 5920,–,–,–
CCCCC(C)(O)C/C=C/[C@H]1[C@H](O)CC(=O)[C@@H]1CCCCCCC(=O)O (stereo not given in full),92.9 (inactive),0.933 (inactive) and 0.881 (inactive),1.28 and 1.98,6180 and 5400,6620 and 6130,–,–,–
COC(C)(C)CCCC(C)C/C=C/C(C)=C/C(=O)O (stereo not given),91.1 (inactive),0.916 (inactive),0.969,5680,6210,–,–,–
COC(=O)C1=CO[C@@H](C)[C@H]2CN3CCc4c([nH]c5ccccc45)[C@@H]3C[C@H]12,10.5 (inactive),0.773 (inactive),1.63,5880,7600,76.8% (active),108% (inactive) and 62.6% (inactive),97.4% and 74.1%
CC/C=C\C/C=C\C/C=C\C/C=C\C/C=C\C/C=C\CCC(=O)O[C@H](COCCCCCCCCCCCCCCCC)COP(=O)([O-])OCC[N+](C)(C)C,68.5 (inactive),1.06 (inactive),1.37,5710,5380,–,–,–
CCCCC[C@H](O)/C=C/[C@@H]1[C@H]2C/C(=C/CCCC(=O)O)C[C@H]2C[C@H]1O,59.9 (inactive),0.942 (inactive),1.29,5920,6280,–,–,–
C[C@H](CCC(=O)NCC(=O)O)[C@H]1CC[C@H]2[C@@H]3[C@H](O)C[C@@H]4C[C@H](O)CC[C@]4(C)[C@H]3C[C@H](O)[C@]12C,14.6 (inactive),0.862 (inactive),1.21,8770,10200,91% (active),142% (inactive) and 80.1% (inactive),103% and 76.4%
CCCCCC(O)/C=C/C=O (stereo not given),101 (inactive),0.954 (inactive),1.27,5280,5530,–,–,–
CCCCCCCCCCCCCCC(F)C(=O)O (stereo not given),81.6 (inactive),0.989 (inactive) and 1.01 (inactive),1.15 and 0.824,6040 and 6340,6110 and 6280,–,–,–
CCCCC[C@H](O)/C=C/[C@@H]1[C@H]2C/C(=C/CCCC(=O)O)O[C@H]2C[C@H]1O,102 (inactive),1.05 (inactive),1.16 and 1.02,6320 and 6530,6040 and 6220,–,–,–
C[N+]1(C)C[C@@H](O)C[C@H]1C(=O)[O-],7 (inactive),0.868 (inactive),1.07,8350,9610,28.3% (inactive),117% (inactive),106%
O=c1cc(-c2ccc(O)cc2)oc2c(C3O[C@H](CO)[C@@H](O)[C@H](O)[C@H]3O)c(O)cc(O)c12 (stereo not given in full),3.5 (inactive),0.841 (inactive),1.12,8230,9780,–,96.7% (inactive),101%
C[C@H]1[C@H](C)CC[C@]2(C(=O)O[C@@H]3O[C@H](COC4O[C@H](CO)[C@@H](OC5O[C@@H](C)[C@H](O)[C@@H](O)[C@H]5O)[C@H](O)[C@H]4O)[C@@H](O)[C@H](O)[C@H]3O)CC[C@]3(C)C(=CC[C@@H]4[C@@]5(C)C[C@@H](O)[C@H](O)[C@@](C)(CO)C5CC[C@]43C)[C@H]12 (stereo not given in full),–,0.957 (inactive),0.577,8940,9340,–,109% (inactive),74.2%
CCOC(=O)[C@H](CCc1ccccc1)N[C@@H](C)C(=O)N1C(C(=O)O)C[C@@H]2CCC[C@@H]21 (stereo not given in full),13.5 (inactive),0.971 (inactive),0.659,9850,10100,–,66.3% (inactive),72.7%
C[C@@H]1C(=O)O[C@H]2CC34[C@H]5C[C@@H](C(C)(C)C)[C@]36[C@@H](OC(=O)[C@@H]6O)O[C@@]4(C(=O)O5)[C@]21O (stereo not given in full),–,0.905 (inactive),1.08,9000,9940,–,93.7% (inactive),99.1%
CCCCC[C@H](O)/C=C/[C@H]1OC(O)C[C@H](O)[C@@H]1C/C=C\CCCC(=O)O (stereo not given in full),96.2 (inactive),0.852 (inactive),1.59,5370,6300,–,–,–
CCCCCCCCCCCCCCCC(=O)OCC(COP(=O)(O)O)OC(=O)CCCCCCCCCCCCCCC (stereo not given),95.5 (inactive),0.922 (inactive),1.21,5850,6340,–,–,–
